# Laboratory results: PubChem BioAssay
# Activity calls are given as the source filed them.
# What was measured:
# [1] = tested on: Plasmodium falciparum Sir2 (PF13_0152, Sir2A); experiment: Plasmodium falciparum Sir2A binding compounds – biochemical, small-molecule microarray, 635 nm fluorescence, primary screen (AID 1098); details: fluorescence 635 nm, higher = more signal;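 further: score merges spot fluorescence intensity with its signal-to-noise ratio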
# [2] = probe aDKK1 binding to arrayed compounds – biochemical, biotinylated probe, 635/667 nm fluorescence, primary screen (AID 1099); details: small-molecule microarray, higher = more signal;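 further: score merges 667nm spot fluorescence with signal to noise across triplicate slides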
# [3] = probe aCHRDL2 binding to arrayed compounds – biochemical, biotinylated probe, 635/667 nm fluorescence, primary screen (AID 1100); details: small-molecule microarray, higher = more signal
# [4] = change in splice reporter luminescence, either direction, cell-based, HEK293, spliceosome inhibition project, primary screen (AID 1101); details: HEK293 splicing luciferase reporter, 24 h, higher = more signal, called active from +8 up or from −8 down;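 further: HEK293 cells carrying a splicing-competent luciferase reporter gene; test concentration not given here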
# [5] = target: Fibroblast growth factor 10 (Homo sapiens) (UniProt O15520); experiment: compounds binding fibroblast growth factor 10 – biochemical, small-molecule microarray, 635 nm fluorescence, primary screen (AID 1102); details: FGF10 binding, fluorescence 635 nm, higher = more signal
# [6] = tested on: glycogen synthase kinase-3 (GSK3A per assay name; protocol says GSK3B); experiment: compounds binding glycogen synthase kinase-3 – biochemical, small-molecule microarray, 635 nm fluorescence, GSK3A, primary screen (AID 1103); details: fluorescence 635 nm, higher = more signal; further: the record names both GSK3A and GSK3B
# [7] = target: Epidermal growth factor receptor (Homo sapiens) (UniProt P00533); experiment: compounds binding epidermal growth factor receptor – biochemical, small-molecule microarray, 635 nm fluorescence, primary screen (AID 1104); details: EGFR binding, higher = more signal;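 further: score merges 667 nm emission intensity with spot signal to noise over triplicate slides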
# [8] = target: Follistatin-related protein 3 (Homo sapiens) (UniProt O95633); experiment: compounds binding follistatin-related protein 3 – biochemical, small-molecule microarray, 635 nm fluorescence, primary screen (AID 1105); details: FSTL3 binding, higher = more signal;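 further: score merges emission near 667 nm and signal to noise per printed spot across three slides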
# [9] = target: Dickkopf-related protein 1 (Homo sapiens) (UniProt O94907); experiment: small molecules binding DKK1 protein – biochemical, small-molecule microarray, 635 nm fluorescence scan, primary screen (AID 1106); details: higher = more signal;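 further: score merges emission near 667 nm with signal to noise over three replicate slides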
# [10] = tested on: Inhibin beta A chain (activin A); experiment: small molecules binding activin A – biochemical, small-molecule microarray, 635 nm fluorescence scan, primary screen (AID 1107); details: INHBA, higher = more signal;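 further: mouse activin A protein probed at 4.33 µg/mL on printed slides; score merges bound-protein fluorescence near 667 nm with spot signal-to-noise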
# [11] = tested on: Human papillomavirus type 1a protein E7 (residues 44-93); experiment: small molecules binding HPV E7 44-93 – biochemical, small-molecule microarray, residues 44-93, 635 nm fluorescence, primary screen (AID 1108); details: fluorescence 635 nm, higher = more signal;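 further: E7 fragment applied at 1 µg/mL in TBST for 1 h at 4 C; score combines spot fluorescence with its signal to noise ratio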
# [12] = hepatitis C replication reporter changes, two-sided – Huh7 cells, luciferase reporter, HCV replication inhibitor project, primary screen (AID 1109); details: Huh7 HCV replicon luciferase reporter, 48 h; higher = more signal;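 further: huh7 hepatoma cells harbouring a luciferase neomycin HCV replicon reporter; luciferase luminescence as measure of HCV replicon replication; test concentration not given here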
# [13] = target: Left-right determination factor 2 (Homo sapiens) (UniProt O00292); experiment: small molecules binding LEFTY2 protein – biochemical, small-molecule microarray, 635 nm fluorescence scan, primary screen (AID 1110); details: higher = more signal
# [14] = target: Calmodulin-1 (Homo sapiens) (UniProt P0DP23); experiment: small molecules binding calmodulin-1 with EGTA – biochemical, small-molecule microarray, Cy5-labelled CALM1, profiling panel (AID 1111); details: Cy5-CALM1 binding fluorescence, higher = more signal;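 further: labelled calmodulin applied in Tris saline Tween buffer holding calcium plus EGTA and DTT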
# [15] = target: Calmodulin-1 (Homo sapiens) (UniProt P0DP23); experiment: small molecules binding Ca-loaded calmodulin-1 – biochemical, small-molecule microarray, Cy5-labelled CALM1, plus calcium, artefact control for SMM control-protein annotation, profiling panel (AID 1112); details: Cy5-CALM1 binding fluorescence, higher = more signal;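 further: score merges spot fluorescence with signal to noise from triplicate slides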
# [16] = probe aWnt5a binding to arrayed compounds – biochemical, biotinylated probe, 635/667 nm fluorescence, primary screen (AID 1113); details: small-molecule microarray, higher = more signal;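 further: score merges 667 nm fluorescence intensity with signal-to-noise per printed feature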
# [17] = probe aShh binding to arrayed compounds – biochemical, biotinylated probe, 635/667 nm fluorescence, primary screen (AID 1114); details: small-molecule microarray, higher = more signal;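 further: probe is biotin-labelled aShh protein from a stem cell growth factor screen; measures binding of labelled protein to compounds printed on the slide; score merges feature fluorescence at 667 nm with signal-to-noise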
# [18] = probe aNog binding to arrayed compounds – biochemical, biotinylated probe, 635/667 nm fluorescence, primary screen (AID 1115); details: small-molecule microarray, higher = more signal;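 further: probe is biotinylated aNog protein used at 0.15 µg/mL for 1 h at 4 C; z-score combines 667 nm fluorescence of each spot with its signal to noise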
# [19] = target: Torsin-1A-interacting protein 1 (Homo sapiens) (UniProt Q5JTV8); experiment: compound microarray binding of lysate hLAP1 – cell lysate, small-molecule microarray, COS7 lysate, 635/667 nm fluorescence, primary screen (AID 1116); details: 635 nm fluorescence, higher = more signal
# [20] = target: Alpha-bungarotoxin (Bungarus multicinctus) (UniProt P60615); experiment: compounds binding labelled alpha-BTX control protein – biochemical, small-molecule microarray, Alexa647 label, 635/667 nm fluorescence, artefact control for SMM control protein annotation, profiling panel (AID 1117); details: alpha-BTX-A647 binding fluorescence, higher = more signal
# Chain of Alpha-bungarotoxin (Bungarus multicinctus) (P60615 whole entry, looked up): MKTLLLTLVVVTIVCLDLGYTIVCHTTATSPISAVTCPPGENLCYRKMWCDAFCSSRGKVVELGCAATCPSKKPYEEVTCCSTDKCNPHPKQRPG
# Chain of Epidermal growth factor receptor (Homo sapiens) (P00533 whole entry, looked up): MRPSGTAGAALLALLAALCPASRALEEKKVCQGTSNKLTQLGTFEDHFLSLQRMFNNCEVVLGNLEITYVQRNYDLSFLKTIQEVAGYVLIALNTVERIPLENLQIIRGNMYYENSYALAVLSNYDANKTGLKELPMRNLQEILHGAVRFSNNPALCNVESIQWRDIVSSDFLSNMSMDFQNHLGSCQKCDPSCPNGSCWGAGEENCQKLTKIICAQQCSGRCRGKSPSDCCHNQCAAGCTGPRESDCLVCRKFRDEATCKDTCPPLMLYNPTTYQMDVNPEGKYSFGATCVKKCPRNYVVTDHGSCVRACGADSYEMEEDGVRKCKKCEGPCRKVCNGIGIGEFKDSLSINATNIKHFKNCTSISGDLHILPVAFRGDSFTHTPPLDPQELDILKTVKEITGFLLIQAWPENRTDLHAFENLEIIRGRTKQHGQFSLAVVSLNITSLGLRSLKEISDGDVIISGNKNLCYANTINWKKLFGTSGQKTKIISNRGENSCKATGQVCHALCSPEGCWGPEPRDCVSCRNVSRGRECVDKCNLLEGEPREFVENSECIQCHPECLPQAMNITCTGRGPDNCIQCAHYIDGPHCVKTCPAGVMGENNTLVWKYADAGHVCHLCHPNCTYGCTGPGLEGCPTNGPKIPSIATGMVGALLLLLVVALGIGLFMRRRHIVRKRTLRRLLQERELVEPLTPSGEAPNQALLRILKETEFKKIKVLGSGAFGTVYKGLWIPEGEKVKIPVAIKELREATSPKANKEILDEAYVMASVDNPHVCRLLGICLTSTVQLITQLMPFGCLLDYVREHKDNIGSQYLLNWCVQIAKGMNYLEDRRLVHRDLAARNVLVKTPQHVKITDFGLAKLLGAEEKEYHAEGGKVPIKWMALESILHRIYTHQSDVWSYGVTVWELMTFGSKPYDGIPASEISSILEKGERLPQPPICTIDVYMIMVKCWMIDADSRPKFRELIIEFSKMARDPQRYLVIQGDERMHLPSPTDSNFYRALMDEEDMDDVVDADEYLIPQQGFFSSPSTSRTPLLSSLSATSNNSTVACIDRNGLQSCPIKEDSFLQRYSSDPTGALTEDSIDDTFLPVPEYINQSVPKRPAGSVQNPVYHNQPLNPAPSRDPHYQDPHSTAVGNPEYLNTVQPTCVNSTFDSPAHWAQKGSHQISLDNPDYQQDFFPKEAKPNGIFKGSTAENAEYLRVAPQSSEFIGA
# Chain of Follistatin-related protein 3 (Homo sapiens) (O95633 whole entry, looked up): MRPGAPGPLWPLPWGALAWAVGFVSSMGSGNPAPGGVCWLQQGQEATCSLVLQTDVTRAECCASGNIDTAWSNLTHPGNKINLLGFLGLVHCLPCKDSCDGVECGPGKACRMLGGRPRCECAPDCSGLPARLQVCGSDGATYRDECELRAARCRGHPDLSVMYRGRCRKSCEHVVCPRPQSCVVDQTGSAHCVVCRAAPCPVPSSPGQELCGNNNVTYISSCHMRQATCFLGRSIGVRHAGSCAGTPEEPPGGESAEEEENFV
# Chain of Fibroblast growth factor 10 (Homo sapiens) (O15520 whole entry, looked up): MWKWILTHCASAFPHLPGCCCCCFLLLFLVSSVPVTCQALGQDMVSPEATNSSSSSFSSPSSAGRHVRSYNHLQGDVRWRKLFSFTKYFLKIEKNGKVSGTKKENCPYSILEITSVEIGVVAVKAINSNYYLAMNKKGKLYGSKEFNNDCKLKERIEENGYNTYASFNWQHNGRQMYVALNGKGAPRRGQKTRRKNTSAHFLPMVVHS
# Chain of Torsin-1A-interacting protein 1 (Homo sapiens) (Q5JTV8 whole entry, looked up): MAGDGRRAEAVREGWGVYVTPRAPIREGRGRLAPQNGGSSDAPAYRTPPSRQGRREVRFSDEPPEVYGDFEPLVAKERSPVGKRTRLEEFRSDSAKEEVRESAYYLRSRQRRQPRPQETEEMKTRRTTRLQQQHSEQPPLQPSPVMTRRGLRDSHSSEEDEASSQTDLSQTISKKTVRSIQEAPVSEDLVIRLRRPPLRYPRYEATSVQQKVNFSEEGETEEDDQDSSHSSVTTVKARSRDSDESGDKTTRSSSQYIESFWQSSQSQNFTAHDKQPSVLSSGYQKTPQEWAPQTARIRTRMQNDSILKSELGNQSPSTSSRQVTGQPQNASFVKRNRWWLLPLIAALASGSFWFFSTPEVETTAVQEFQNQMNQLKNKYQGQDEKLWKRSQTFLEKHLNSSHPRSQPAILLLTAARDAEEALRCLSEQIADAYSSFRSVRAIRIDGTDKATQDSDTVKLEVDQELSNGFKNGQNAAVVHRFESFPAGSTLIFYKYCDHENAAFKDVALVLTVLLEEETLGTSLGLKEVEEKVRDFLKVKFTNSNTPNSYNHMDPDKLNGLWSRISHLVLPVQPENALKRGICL
# Chain of Dickkopf-related protein 1 (Homo sapiens) (O94907 whole entry, looked up): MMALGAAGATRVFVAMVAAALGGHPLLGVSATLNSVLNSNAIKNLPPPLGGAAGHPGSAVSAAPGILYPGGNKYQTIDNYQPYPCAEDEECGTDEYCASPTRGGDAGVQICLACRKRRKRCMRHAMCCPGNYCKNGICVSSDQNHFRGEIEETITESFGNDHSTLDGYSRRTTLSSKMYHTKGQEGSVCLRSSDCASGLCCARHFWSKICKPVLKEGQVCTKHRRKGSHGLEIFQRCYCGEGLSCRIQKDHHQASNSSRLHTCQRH
# Chain of Left-right determination factor 2 (Homo sapiens) (O00292 whole entry, looked up): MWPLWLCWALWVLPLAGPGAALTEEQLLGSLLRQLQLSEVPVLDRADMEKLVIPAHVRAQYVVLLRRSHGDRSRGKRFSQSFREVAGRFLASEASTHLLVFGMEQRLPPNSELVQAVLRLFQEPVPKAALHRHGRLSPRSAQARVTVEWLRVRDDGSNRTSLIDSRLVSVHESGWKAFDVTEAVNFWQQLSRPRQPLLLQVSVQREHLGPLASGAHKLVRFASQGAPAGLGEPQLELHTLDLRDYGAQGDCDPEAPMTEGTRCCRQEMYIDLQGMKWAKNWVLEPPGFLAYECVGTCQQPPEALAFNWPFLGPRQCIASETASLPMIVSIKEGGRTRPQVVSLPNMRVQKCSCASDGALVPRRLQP
SMILES,composite z-score [1],composite z-score [2],composite z-score [3],z-score [4],composite z-score [5],composite z-score [6],composite z-score [7],composite z-score [8],composite z-score [9],composite z-score [10],composite z-score [11],z-score [12],composite z-score [13],composite z-score [14],composite z-score [15],composite z-score [16],composite z-score [17],composite z-score [18],composite z-score [19],composite z-score [20]
COCCCN1C(=O)[C@@]2(Cc3ccccc31)c1ccccc1C(=O)N(Cc1ccccc1C(F)(F)F)[C@H]2c1ccc(CO)cc1,1.13,-0.106,-0.563,0.498 (inactive),0.94,0.561,0.12,0.919,0.756,0.915,0.898,-0.311,0.33,-0.47,-0.206,0.439,-0.243,1.79,0.094,0.33
CC(C)(C)OC(=O)CC[C@]1(C(=O)NCC(O)CO)COC(c2ccc(OCCCO)cc2)=N1 (stereo not given in full),0.304,0.747,0.788,0.646 (inactive),0.145,0.435,-0.172,-0.952,-1.01,0.173,1.31,-0.105,-0.455,1.5,0.834,-0.0512,0.275,0.592,1.7,1.88
COc1cc2c(cc1O)C(C1CC1)N(Cc1cc3c(cc1Br)OCO3)CC2 (stereo not given),0.802,-0.197,0.655,-0.39 (inactive),-1.02,-1.26,-1.12,-1.35,-0.948,-0.13,0.0206,-3.51,-1.25,-0.515,-0.58,-0.124,-0.134,-0.33,-0.447,-0.745
O=C1c2ccccc2[C@](Cc2ccccc2I)(C(=O)NC2CC2)[C@H](c2ccc(CO)cc2)N1Cc1ccccc1,0.701,-0.145,0.693,-0.0921 (inactive),0.409,-0.0685,-0.375,-0.117,-0.112,0.0183,0.742,-0.701,-0.346,0.438,0.0099,-0.101,0.234,0.099,0.711,0.832
COC(=O)[C@@]1(Cc2ccc(F)cc2)[C@H]2c3cc(C(=O)N(C)C)n(Cc4ccc(S(C)(=O)=O)cc4)c3C[C@H]2CN1C(=O)c1ccccc1,0.46,0.883,0.899,0.895 (inactive),1.35,0.0364,0.603,0.0567,-0.0071,0.95,-0.164,-0.328,0.213,2.54,0.497,-0.0125,0.123,1.84,2.08,0.15
COc1cc2c(cc1OC)CN(C(=O)[C@H]1[C@@H]3C(=O)O[C@@H](c4ccccc4)[C@@H](c4ccccc4)N3[C@@H](c3ccc(O)cc3)[C@]13C(=O)Nc1ccc(C#CCNC(N)=O)cc13)CC2,1.11,-0.0741,0.0306,-0.996 (inactive),1.11,-0.294,-0.0357,0.903,0.596,0.544,-0.208,-0.145,0.264,-0.123,0.0061,-0.0403,0.0141,-0.198,-0.0992,-0.0782
COc1ccc(C(O)C2C=CC3C(=O)NC(=O)C3N2Nc2ccccn2)cc1 (stereo not given),0.948,0.422,0.267,0.706 (inactive),0.257,-0.0877,0.686,0.304,0.645,0.371,-1.08,0.824,0.494,-1.3,-0.498,0.0158,-0.106,0.0861,0.658,-0.0568
CC(C)(C)OC(=O)CC[C@]1(C(=O)O)N=C(c2ccc(OCCCO)cc2)O[C@H]1c1ccccc1N=[N+]=[N-],1.34,1.75,1.11,0.115 (inactive),0.443,0.581,-0.143,0.4,0.0608,0.977,0.148,2.27,0.101,1.84,0.465,0.38,0.699,2.34,1.41,1.42
C=CCNC(=O)[C@@H]1[C@H]2C(=O)O[C@H](c3ccccc3)[C@H](c3ccccc3)N2[C@H](c2ccc(OCCO)cc2)[C@@]12C(=O)Nc1ccc(C#CCCO)cc12,1.7,-0.0674,0.456,-1.09 (inactive),1.22,1.27,0.652,1.42,1.12,1.26,1.32,-1.36,1.28,1.44,-0.0758,0.452,2.63,2.4,2.12,1.68
CN(C)C(=O)[C@@]1(Cc2ccccc2)N=C(c2ccc(OCCCO)cc2)O[C@H]1c1ccccc1N=[N+]=[N-],1.36,0.898,0.914,-1.26 (inactive),1.36,1.26,0.189,0.843,-0.237,0.994,1.42,-2.79,-0.0506,1.09,0.0779,0.178,-0.0146,-0.482,0.491,0.567
CC(C)(C)OC(=O)CC[C@@]1(C(N)=O)N=C(c2ccc(OCCCO)cc2)O[C@@H]1c1ccccc1,1.19,0.307,0.666,-0.0742 (inactive),0.958,1.15,-0.467,0.0089,-0.534,0.557,1.38,0.14,-0.289,0.31,-0.216,-0.0512,-0.419,-0.534,1.2,0.646
